Screening data from PubChem.
This is a sample that favours compounds with a hit; in the whole collection about 4.1% have one here.
TSHR agonist – activates the human thyroid stimulating hormone receptor. P16473. HEK293-CNG-TSHR cells (CNG channel as cAMP sensor), membrane potential dye, cAMP. Potency, µM (series often up to 57.1 µM), for inactives: at the highest dose activation, hits mostly activators. 73,000 tested, 0.48% active. AID 926; active = well fitted activation curve with a large enough effect in the main read-out, with a control signal flat, not every such curve was filed as active; inconclusive = small, poorly fitted or top-dose-only effect, or a change in a side signal; inactive = no such curve, though single readings can be large or run the other way; % of control where 0% means no effect;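 note: the control signal comes from parental cells without the receptor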
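HEK 293 cells stably expressing TSHR and a modified CNG channel, with CNG-only parental cells as counterscreen, were preloaded 60 min at room temperature with membrane potential dye containing 100 uM RO 20-1724. Compound exposure was 30 min, and depolarization was read as fluorescence at 590 nm.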
GBA activity – human lysosomal glucosylceramidase modulation. P04062. purified enzyme, resorufin glucoside fluorescence (screen aimed at inhibitors), 20 min. Potency, µM. 48,000 tested, 1.1% active; in the data active = potency below about 15 µM; inconclusive = mostly about 16 µM to 33 µM;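 note: the screen sought inhibitors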
Target sequence (P04062 whole entry, looked up): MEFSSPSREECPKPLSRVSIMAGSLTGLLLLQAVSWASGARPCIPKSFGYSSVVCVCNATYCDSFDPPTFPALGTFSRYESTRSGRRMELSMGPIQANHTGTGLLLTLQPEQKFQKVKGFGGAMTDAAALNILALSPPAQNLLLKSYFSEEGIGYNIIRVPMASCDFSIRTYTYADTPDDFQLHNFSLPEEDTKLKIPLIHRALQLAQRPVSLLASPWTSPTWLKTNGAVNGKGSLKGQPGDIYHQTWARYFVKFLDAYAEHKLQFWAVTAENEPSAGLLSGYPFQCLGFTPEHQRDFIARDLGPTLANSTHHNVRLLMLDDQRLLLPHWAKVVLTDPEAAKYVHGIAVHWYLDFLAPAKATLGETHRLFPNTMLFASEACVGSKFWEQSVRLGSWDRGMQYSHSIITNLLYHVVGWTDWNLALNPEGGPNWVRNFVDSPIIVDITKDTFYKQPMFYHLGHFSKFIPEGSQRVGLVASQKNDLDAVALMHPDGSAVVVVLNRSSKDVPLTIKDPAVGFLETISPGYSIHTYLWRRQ
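Wild-type enzyme at 0.2 nM final in 50mM citric acid/KH2PO4, 10mM sodium taurocholate, 0.01% tween-20, pH 5.9, with resorufin beta-D-glucopyranoside at 30 uM final. Compounds titrated, 20 min at RT, red fluorescence read; AC50 from titration.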
UbGFP stabilizer – inhibits proteasome, raising ubiquitin-GFP reporter fluorescence | Ubiquitin-GFP reporter cells, proteasome inhibition, GFP fluorescence; response scale: untreated = 0%, 10 µM MG-132 = 100% | Potency, µM (series often up to 45.9 µM), inactives show top-dose activation (GFP accumulation), most hits filed as activators | 67,000 tested, under 10 active; active = well fitted activation curve with a large enough effect, not every such curve was filed as active; inconclusive = small, poorly fitted or top-dose-only effect, or another doubt; inactive = no such curve, though single readings can be large or run the other way
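GFP accumulation read-out: laser plate cytometry counting ubiquitin(G76V)-GFP-expressing U2OS cells after 4 hr compound exposure at 37 °C. Titrations spanned 46 uM to 2.9 nM; 0% = basal, 100% = 10 uM MG-132; concentration-response curves fitted.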
Bst PK mod – alters activity of Bacillus stearothermophilus pyruvate kinase | 51,000 tested, 1.2% active | Potency, µM | AID 361 | purified pyruvate kinase, luminescence ATP production; ribose 5-phosphate activator present at AC10; in the data active = potency below about 11 µM; inconclusive = mostly about 12 µM to 25 µM;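 the screen sought inhibitors and activators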;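 note: scaled between full activation by ribose 5 phosphate and full inhibition by luteolin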
USP2a inh – USP2a (human) protease inhibition | O75604 | USP2a enzymatic assay, qHTS inhibition | Potency, µM (top dose mostly 38.3 µM), for the others: top-dose activity change, negative = inhibition, hits mostly inhibitors | 60,000 tested, 0.1% active | AID 927; note: nearly all actives have a fitted effect of over 60% in size
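USP2 core (20nM final) preincubated 30 min RT with compound, then Ub-PLA2 20nM and NBD C6-HPC 20uM final added; buffer 20mM Tris-HCl pH 8.0, 2mM CaCl2. Fluorescence Ex 460/Em 535 read at 0 and 2.5 h; normalized to NEM.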
HEK293 cAMP ctrl – parental HEK293 cAMP activation (counter-screen); parental HEK293 CNG cAMP sensor, membrane potential fluorescence; Potency, µM (highest dose often 57.1 µM), without a hit: top-dose activation, actives largely listed as activators; 73,000 tested, 2.5% active; AID 938; note: % of control where 0% means no effect; nearly all actives have a fitted effect of over 55% in size
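Counterscreen for endogenous-receptor signalling: CNG-channel HEK 293 cells report cAMP rise by membrane depolarization. After 60 min dye equilibration with 100 uM RO 20-1724, compounds incubated 30 min before bottom-read fluorescence at 590 nm.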
Starred values were filed as active, the others as inactive; i = inactive; ? = inconclusive; nt = no result given; ! = a repeat was not active; [ ] = dose if it differs, or a comment. Unless noted, calls come from the whole dose curve; as a rule, active = well fitted curve in the direction sought with a large enough effect; inconclusive = small, poorly fitted or top-dose-only effect, or another doubt; inactive = no such curve, though single readings can be large; an effect the other way counts as inactive or inconclusive. Potency is the fitted concentration of half-maximal effect.

SMILES	TSHR agonist	GBA activity	UbGFP stabilizer	Bst PK mod	USP2a inh	HEK293 cAMP ctrl
Cn1c(=O)c(-c2ccccc2)nc2cncnc21	?	nt	-4%	nt	6%	4µM*
CCOc1ccccc1NC(=O)CCC(=O)Nc1ccc2nc(N3CCN(C)CC3)cc(C)c2c1	-19%	9.6*	-13%	>57	38%	-11%
Cn1c(=O)c2c(nc(N/N=C\c3ccccc3C(=O)O)n2C)n(C)c1=O	0%[11.4 µM]	nt	-5%[9.17 µM]	nt	nt	2%[11.4 µM]
Cc1noc(C)c1C(=O)OCC(=O)c1cc(C)n(Cc2ccccc2Cl)c1C	?	>77	0%	nt	-7%	25µM*
CC(C)OCCCNC(=O)c1c(N)n(/N=C/c2ccccn2)c2nc3ccccc3nc12	?	?	3%	>57	41%	10µM*
Cc1nc2cc(NC(=O)Nc3nccs3)ccc2n1C	-7%	nt	-1%	11*	0%	-3%
Clc1ccc(C(c2nnnn2C2CCCC2)N2CCSCC2)cc1 (centres undefined)	?	nt	-1%	>57	1%	3.2µM*
COc1ccc(-c2cc3ccccc3n2CC(O)Cn2nc(C)cc2C)cc1 (centres undefined)	1%	>77	-3%	>57	211%	13%
Cc1occc1C(=O)Nc1cc(=O)n(C)c(=O)n1C	-3%	>77	-8%	>57	0%	-7%
NC(=O)/N=C(\N)NC(=O)c1ccccc1	-4%[11.4 µM]	nt	9%[9.17 µM]	nt	nt	8%[11.4 µM]
Cc1ccc(Nc2nc(N)nc(CN3CCN(c4ccccc4)CC3)n2)cc1Cl	3%	4.2*	4%	>57	40%	4%
O=C(Cn1nc(C(F)(F)F)c2c1CCCC2)Nc1ccc2c(c1)OCO2	2%	>77	-2%	>57	-10%	10%
C=CCC1(C)OC=Cc2nc3cc(Cl)c(Cl)cc3nc21 (centres undefined)	15%[11.4 µM]	nt	nt	nt	nt	28%[11.4 µM]
CCCn1c(=O)c2[nH]c(-c3ccc(OCC(=O)Nc4ccc(C#N)cc4)cc3)nc2n(CCC)c1=O	4%	nt	3%	nt	4%	25%
COc1ccccc1N1CCN(S(=O)(=O)c2ccc(Cl)s2)CC1	?	>77	-4%	11*	-2%	?
CCCC(=O)Nc1ccc(-c2nc3cc(C)ccc3o2)cc1	-8%	>77	4%	5.3*	13%	28%
COc1ccc(Cl)cc1C(=O)N(Cc1nc(-c2cccc(C)c2)no1)C(C)C	25µM*	nt	-14%	nt	nt	12%[11.4 µM]
CCSc1nnc(NC(=O)c2ccccc2)s1	4%	nt	7%	nt	0%	-7%
COc1ccc(-c2cc(C(=O)N3CCCc4ccccc43)no2)cc1	?	>77	-10%	i	-4%	20µM*
O=C(O)c1cc(O)c2c(c1)[C@H]([C@H]1c3cc(C(=O)O)cc(O)c3C(=O)c3c(O[C@@H]4OC(CO)C(O)C(O)C4O)cccc31)c1cccc(O[C@@H]3OC(CO)C(O)C(O)C3O)c1C2=O (some centres undefined)	nt	nt	nt	nt	13µM*	nt
Cc1ccc(C)c(OCC(O)CN2C(C)CCCC2C)c1 (centres undefined)	?	>77	-4%	>57	6%	?
CC1CCCC(NC(=O)C2CCN(S(=O)(=O)N3CCC4(CC3)OCCO4)CC2)C1C (centres undefined)	1%	14*	10%	>57	5%	6%
CC(C)=CCC/C(C)=C/CO/N=C1/C[C@@H](O)[C@@H](O)[C@@H]2[C@@H]3C(=O)N(Cc4ccccc4)C(=O)[C@H]3CC[C@@H]12	0%[11.4 µM]	nt	nt	nt	nt	-3%[11.4 µM]
O=C(NCCN1CCCCC1)c1ccc(-n2c(=O)c(=O)[nH]c3ccccc32)cc1	-1%	nt	nt	nt	nt	-9%
CCOCCCNC(=O)c1ccc2c(c1)ncn2C1CCCC1	-2%	>77	-3%	>57	8%	-1%
SMILES	TSHR agonist	GBA activity	UbGFP stabilizer	Bst PK mod	USP2a inh	HEK293 cAMP ctrl
CCCCN(C)C(=O)CCC(=O)Nc1ccc2nc(N3CCOCC3)cc(C)c2c1	1%	0.71*	-7%	>11	12%	0%
COC(=O)c1ccccc1NC(=O)C1CC(=O)N(c2ccc(F)cc2)C1 (centres undefined)	?	>77	-2%	>57	nt	25µM*
CCOC(=O)c1ccc(NCc2ccc3c(c2)OCO3)cc1	16%	>77	-11%	>57	13µM*	26%
c1ccc2nc(-c3nc4ccccc4o3)ccc2c1	20%	?	6%	1.5*	5%	9%
COC(=O)[C@H]1C[C@@H]1[C@H](NC(C)=O)c1ccccc1	2%	nt	nt	nt	nt	-5%
O=C(Nc1ccc(-c2nc3ccccc3o2)cc1)C1CCCO1 (centres undefined)	-4%	>77	-9%	6.3*	10%	17%
O=C(OCc1c(Cl)cccc1Cl)c1ccccn1	?	>77	-2%	3.8*	0%	?
O=S1(=O)C=C(Sc2nc3ccccc3s2)c2ccccc21	1%	11*	-2%	>57	33%	11%
c1ccc(-c2nnc(N3CCN(c4ccccn4)CC3)c3ccccc23)cc1	25%	14*	4%	>57	8%	26%
Oc1ccc(Cn2c(-c3ccc(O)cc3)nc3ccccc32)cc1	5%[11.4 µM]	nt	-2%[9.17 µM]	nt	nt	-1%[11.4 µM]
CC(C)(N=NC(C)(C)C1=NCCN1)C1=NCCN1	-3%[11.4 µM]	nt	0%[9.17 µM]	nt	nt	-1%[11.4 µM]
CC(C)(C)n1nnnc1C(c1cccs1)N1CCCC2(CCCCC2)C1 (centres undefined)	?	>77	1%	>57	18%	?
O=c1[nH]c(=S)[nH]c(-c2ccccc2)c1Cc1c(O)ccc2ccccc12	?	nt	-2%[9.17 µM]	nt	nt	2.5µM*
CC(=O)N1CCC2(CCCN(c3ccccn3)C2)CC1	18%	nt	-3%	nt	-26%	25%
COC(=O)[C@@]1(Cc2ccccc2)[C@H]2c3cc(C(=O)N4CCCC4)n(Cc4ccccn4)c3C[C@H]2CN1C(=O)c1ccccc1	?	nt	nt	nt	nt	3.2µM*
CC(C)Sc1nc2c(cnn2-c2ccccc2)c(=O)[nH]1	6%	nt	-1%	nt	nt	13%
O=C(c1ccc2c(c1)OCO2)N1CCN(c2ccccc2)CC1	?	>77	-2%	>57	-11%	16µM*
c1ccc2c(c1)nc(Nc1ccc3c(c1)OCO3)c1nnnn12	6%	>77	4%	8.6*	24%	14%
CCc1nnc(NC(=O)c2ccc(OC)cc2OC)s1	?	nt	0%	nt	nt	25µM*
O=c1/c(=C/c2ccco2)sc2nc(-c3ccccc3Br)nn12	-19%	i	-1%	>57	37%	-29%
O=C(c1ccco1)N1CCN(S(=O)(=O)c2ccc(S(=O)(=O)NC3CC3)cc2)CC1	9%	>77	3%	>57	2%	25%
CN1/C(=C\C(=O)COC(=O)C2COc3ccccc3O2)C(C)(C)c2ccccc21 (centres undefined)	16%	>77	-10%	>57	10%	3%
CCCC(=O)N1CCN(c2ccc(NC(=O)c3cc4ccccc4o3)cc2)CC1	-12%	>77	3%	>57	13%	-12%
